Screens deposited in PubChem BioAssay by National Center for Advancing Translational Sciences (NCATS).
HP1b chromo inh – HP1-beta chromodomain-methylated histone interaction inhibition; AlphaScreen HP1-beta / biotin-H3K9me3 peptide binding; AID 540317; Potency, µM (series often up to 114 µM), without a hit: at the top dose activity change, negative = inhibition, hits mostly inhibitors; actives 0.56% (n = 390,000); also: nearly all actives have a fitted effect of over 70% in size
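Compound inhibition of the preformed complex between 50 nM HP1-beta and 50 nM biotinylated H3K9me3 peptide was read by AlphaScreen. Buffer was PBS pH 7.4 with 0.01% Tween-20. Incubations ran 30 min at room temperature, with 10 ug/mL donor/acceptor beads.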
JMJD2A Tudor inh – inhibitors of human JMJD2A Tudor domain; AID 504339; AlphaScreen JMJD2A-Tudor / H3K4me3 peptide binding; actives 4.4% (n = 390,000); Potency, µM (doses to about 114 µM), for the others: at the top dose activity change, negative = inhibition, actives largely listed as inhibitors; also: % is scaled to controls: 0 for no effect and ±100 for the full control effect; nearly all actives have a fitted effect of over 50% in size
G9a block – G9a (human) methyltransferase inhibition; Q96KQ7; G9a H3K9 monomethylation, AlphaScreen, 2 h; Potency, µM (titrated, usually from 102 µM), for the others: at the highest dose activity, negative = inhibition, actives largely listed as inhibitors; actives 8.8% (n = 350,000); AID 504332; also: % is scaled to controls: 0 for no effect and ±100 for the full control effect; nearly all actives have a fitted effect of over 75% in size
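Methyltransferase reactions run at room temperature for 2 h (20 nM enzyme, 500 nM biotin-H3K9 peptide, 20 uM SAM) after a 15 min compound preincubation; product detected by AlphaScreen beads and anti-H3K9me1 antibody.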
ALOX12 inh – inhibitors of human 12S-lipoxygenase ALOX12; P18054; purified 12hLO, xylenol orange hydroperoxide absorbance; Potency, µM (doses to about 108 µM), for the others: at the top dose activity change, negative = inhibition, most hits filed as inhibitors; actives 1.1% (n = 580,000); also: % is scaled to controls: 0 for no effect and ±100 for the full control effect
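Purified human 12hLO at 150 nM in 25 mM Hepes, 0.01% Triton X-100, pH 7.0, preincubated 15 min at room temperature with compound. Reaction started with 40 uM arachidonic acid, 30 min at room temperature. Hydroperoxide measured by Fe-xylenol orange, 573/405 nm absorbance ratio.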
Sfp PPTase inh – inhibitors of Bacillus subtilis Sfp phosphopantetheinyl transferase; actives 3.5% (n = 310,000); AID 1490; Biochemical Sfp PPTase activity, qHTS; Q9F4F7; Potency, µM, inactives show largest response in the series, negative = inhibition, most hits filed as inhibitors;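 also: the enzyme is Sfp with the accession as filed and its product quenches rhodamine fluorescence; 0% = enzyme reaction without inhibitor and -100% = no enzyme wells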
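After 15 min at room temperature with compound, 15 nM Sfp received 5 uM rhodamine-CoA plus 12.5 uM BHQ-2-ybbR (50 mM Hepes pH 7.6, 10 mM MgCl2). Rate came from the fluorescence difference over 30 min, ex 525/em 598 nm.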
BAZ2B inh – blocks human BAZ2B | Q9UIF8 | AlphaScreen BAZ2B-H3K14Ac peptide displacement | Potency, µM (highest dose often 114 µM), without a hit: at the top dose activity change, negative = inhibition, hits mostly inhibitors | actives 4.4% (n = 360,000) | AID 504333; also: % is scaled to controls: 0 for no effect and ±100 for the full control effect; nearly all actives have a fitted effect of over 60% in size
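AlphaScreen displacement: compounds (up to 110uM) incubated 30 min at room temperature with a preformed 50 nM BAZ2B/50 nM biotinylated H3K14Ac peptide complex in PBS pH 7.4 with Tween-20. Donor and acceptor beads at 10 ug/mL final added, 20 min light-protected before reading.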
Active calls of the source: *; ? = inconclusive; nt = no result given; ! = not confirmed by another sample; [ ] = remark or other dose. Most compounds without a hit are left out; they make up all but 8.7% or so of the library. Calls follow the shape of the dose curve; as a rule, active = well fitted curve in the direction sought with a large enough effect; inconclusive = small, poorly fitted or top-dose-only effect, or another doubt; inactive = no such curve, though single readings can be large; an effect the other way counts as inactive or inconclusive. Potency is read from the fitted curve at half-maximal effect.

SMILES	HP1b chromo inh	JMJD2A Tudor inh	G9a block	ALOX12 inh	Sfp PPTase inh	BAZ2B inh
Cc1cc(C(=O)NCCCn2ccnc2)sc1-c1ccccc1	-4%	?	?	-5%	-4%	50µM*
COCCn1nnnc1C1CC2(CCOCC2)C(=O)N1Cc1cccc(OC)c1 (stereo unspecified)	nt	nt	nt	27%	nt	nt
Cc1cccc(OCCNc2cc(N3CCN(CCO)CC3)ccc2[N+](=O)[O-])c1	-28%	?	45µM*	?	-10%	?
CN(C)S(=O)(=O)c1ccc(Cl)c(NC(=O)CN2CCCCCC2)c1	18%	-15%	7%	1%	-7%	-2%
c1ccc(CSc2nnc(-c3ccccc3)c(-c3ccccc3)n2)cc1	50%	2%	nt	-101%	nt	nt
O=C1CS/C(=N/N=C/c2ccco2)N1Cc1ccc(F)cc1	8%	-17%	?	6%	-16%	-22%
Oc1ccc(N=Cc2cc(Br)c(N3CCOCC3)o2)cc1	-17%	?	14µM*	?	40µM*	-38%
Nc1ccc2nc(-c3ccccc3)[nH]c2c1	-3%	-34%	-10%[59 µM]	-13%	-19%	?
CC1(C)CC(=O)C(C(c2ccc(F)cc2)C2C(=O)CC(C)(C)CC2=O)C(=O)C1	52%	-2%	?	-2%	-33%	2%
O=C(c1ccc(Br)cc1)N1CCc2[nH]nc(C(=O)N3CCOCC3)c2C1	nt	nt	nt	1%	nt	nt
COc1ccc(C2=NS(=O)(=O)N(C)C(C(=O)N(C)Cc3ccccc3)=C2)cc1OC	38%	5µM*!	14µM*!	211%	23%	-2%
CCCc1cc(=O)oc2cc(OS(=O)(=O)c3c(C)c(C)cc(C)c3C)ccc12	nt	nt	nt	7%	nt	nt
Cc1c(N/N=C(\C#N)C(=O)c2ccc(Cl)cc2)c(=O)n(-c2ccccc2)n1C	-3%	79µM*	?	8.9µM*	7%	25µM*
COc1cc(Br)cc(CN2CCN(c3ncccn3)CC2)c1O	29%	-25%	?	?	-6%	-8%
N#Cc1c(NC(=O)/C=C/C(=O)O)sc2c1CCN(Cc1ccccc1)C2	42%	?	?	30%	-27%	50µM*
COc1cccc(C2=CC(c3ccc(N(C)C)cc3)n3ncnc3N2)c1 (stereo unspecified)	nt	nt	40µM*	nt	?	4%
CCCCCn1c2c(c(=N)c3ccccc31)CCC2	12%	?	50µM*	?	?	-15%
Cc1[nH]c(-c2ccccn2)nc(=S)c1Cl	-22%	-34%	-112%[59 µM]	?	40µM*	-35%
C/C(CCc1oc2c(Br)cc(Br)cc2c1-c1ccc(C)o1)=N\O	2%	?	?	?	22µM*	?
CCN1CCN(C(c2ccccc2)c2sc3nc(C)nn3c2O)CC1 (stereo unspecified)	47%	-4%	25%[12.7 µM]	22%	6%	6%
Cc1cc(=O)n(CC(=O)Nc2ccc3c(c2)OCO3)c(-c2ccc(Cl)cc2)n1	nt	nt	nt	17%	nt	nt
O=C(NCc1cccs1)c1ccc(Cn2c(SCc3ccc(F)cc3)nc3cccnc32)cc1	40%	-17%	-27%[59 µM]	0%	nt	0%
Cc1ccc(OCc2nc(C3CCCN3C(=O)c3sc(C)nc3C)no2)cc1 (stereo unspecified)	nt	nt	nt	9%	nt	nt
CC(=O)Nc1ccc(NCc2ccc(-c3ccccc3)cc2)cc1	7%	-24%	nt	30%	nt	nt
Cc1ccc(CNC(=O)CSc2cc(C)[nH]c(=O)n2)cc1	20%	-25%	3%[59 µM]	?	nt	-14%
CN(CC(=O)NC(=O)Nc1ccccc1F)Cc1cccc(C#N)c1	nt	nt	nt	-56%	nt	nt
Cc1ccc(S(=O)(=O)N2CCCCC2C(=O)Nc2ccc(N(C)C)cc2)cc1 (stereo unspecified)	?	50µM*	nt	?	nt	nt
C#CCOCCOCCOCCNc1nc(N2CCN(C(=O)[C@H](Cc3ccc(O)cc3)n3cc([C@@H](N)CC(C)C)nn3)CC2)nc(N2CCN(C(=O)[C@H](Cc3ccc(O)cc3)n3cc([C@@H](N)CC(C)C)nn3)CC2)n1	nt	nt	-102%[59 µM]	nt	-17%	50µM*
Cc1ccc(-c2nn(-c3ccccc3)cc2CN(Cc2ccccc2)C(=O)c2ccco2)o1	-37%	56µM*	32µM*	?	18µM*	32µM*
